The source of these data is PubChem BioAssay AID864 (The Scripps Research Institute Molecular Screening Center, 2007).

This is one part of the list. The source made the active and inactive calls. Cut-off read from the data, not from the text of the source: active = activation above about 8.4%; inactive = the rest.

The assay concerns the target Galanin receptor type 2 (Homo sapiens) (UniProt O43603). Nature of the assay: activators of human galanin receptor 2 – cell-based, confirmation (AID 864).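 Note: 0% = buffer-only vehicle wells and 100% = full reference agonist response.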 The note with it: GALR2-expressing cells, agonist activation; at 5.6 µM; stronger effect = higher value.

Sequence of Galanin receptor type 2 (Homo sapiens) (O43603 whole entry, looked up): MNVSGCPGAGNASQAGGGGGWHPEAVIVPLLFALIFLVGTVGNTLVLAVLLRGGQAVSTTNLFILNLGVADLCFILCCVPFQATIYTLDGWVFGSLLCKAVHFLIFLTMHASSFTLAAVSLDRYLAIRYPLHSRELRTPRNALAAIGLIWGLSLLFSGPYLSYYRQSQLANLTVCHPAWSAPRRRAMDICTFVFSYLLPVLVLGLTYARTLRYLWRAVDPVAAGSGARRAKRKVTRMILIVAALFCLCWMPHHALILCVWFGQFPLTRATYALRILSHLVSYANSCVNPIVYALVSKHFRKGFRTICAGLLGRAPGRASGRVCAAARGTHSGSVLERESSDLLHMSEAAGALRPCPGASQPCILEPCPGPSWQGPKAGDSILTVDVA

On to `C=CCN(CC=C)S(=O)(=O)c1ccc(C(=O)Nc2nc3c(s2)CCc2ccccc2-3)cc1`, for which the activation was 2.82% (inactive).
In the case of `O=C1COc2ccc(NC(=O)N3CCN(c4ccc(F)cc4)CC3)cc2N1`, the activation is -0.98% (inactive).
In the case of `COc1ccc(Nc2oc(-c3ccccc3Cl)nc2C#N)cc1`, the activation was 2% (inactive).
As for `COc1cc(SC#N)ccc1N=Cc1c(C)[nH]n(-c2ccc(C)cc2)c1=O`, the activation is 7.97% (inactive).
Turning to `COc1ccccc1N1N=C(c2cccs2)CC1c1ccccc1` (stereo not given), the activation was 6.34% (inactive).
The result for `COc1ccc(C(=O)CN2C(=O)NC(C)(c3ccc(C)cc3)C2=O)cc1OC` (stereo not given) reads -0.91% (inactive); that for `Fc1ccc(N2N=C(c3cccs3)CC2c2ccco2)c(F)c1` (stereo not given), 1.22% (inactive); that for `O=C(NC(=S)Nc1ccc(NC(=O)c2cccs2)cc1)c1ccc([N+](=O)[O-])cc1`, -0.89% (inactive).
As to `Cc1ccc(Cc2c(C)nc3nc(SCC(=O)NCCN4CCOCC4)nn3c2C)cc1`, the activation was -0.11% (inactive).
As to `CC(=O)Oc1ccc(C(C)=O)c2c1OCCO2`, the activation is -0.99% (inactive).
